# Source: PubChem BioAssay (several laboratories)
# Sampled rows, rich in hits. Any-hit rate of the full collection: about 1.3%.
# Gli-Sufu antag: blocks Gli-Sufu signaling in a luciferase reporter. Sufu-KO-LIGHT fibroblasts, Gli luciferase reporter luminescence. inhibition, % at 5 µM. actives 0.74% (n = 340,000);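 active means inhibition above about 55%, limit read from the data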;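 further: 0% = DMSO-treated cells and 100% = wells with medium but no cells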
# NCOA3 inh: inhibits human SRC3 coactivator. Q9Y6Q9. HEK293 GAL4-SRC3 luciferase reporter, luminescence. inhibition, % at 3.6 µM. actives 0.17% (n = 360,000);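 active means inhibition above a per-campaign cutoff, the mean of all compounds plus 3 SD, cut at about 60% in these data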;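 further: 0% = DMSO-treated cells and 100% = gossypol-treated cells at 36 µM; higher means less SRC3-driven luciferase light from the GAL4 reporter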
# SRC2 inh: human SRC2 (NCOA2) inhibition; HEK293 GAL4-SRC2 luciferase reporter, luminescence; Q15596; actives 0.17% (n = 370,000); inhibition, % at 9 µM; AID 651957;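 active means inhibition above the mean inhibition of all tested compounds plus 3 SD, set per campaign, cut at about 52% in these data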;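 further: 0% = DMSO treated cells and 100% = cells given Gossypol at 36 µM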
# SRC1 inh: human NCOA1 inhibition | Q15788 | HEK293 GAL4-SRC1 luciferase reporter, luminescence | inhibition, % at 3.6 µM | actives 0.12% (n = 360,000);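 active means inhibition above the campaign mean plus 3 SD, with each screening campaign given its own cutoff, cut at about 60% in these data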;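 further: 0% = DMSO treated cells and 100% = gossypol at 36 µM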
# Target sequence (Q15788 whole entry, looked up, the tested form may be a part): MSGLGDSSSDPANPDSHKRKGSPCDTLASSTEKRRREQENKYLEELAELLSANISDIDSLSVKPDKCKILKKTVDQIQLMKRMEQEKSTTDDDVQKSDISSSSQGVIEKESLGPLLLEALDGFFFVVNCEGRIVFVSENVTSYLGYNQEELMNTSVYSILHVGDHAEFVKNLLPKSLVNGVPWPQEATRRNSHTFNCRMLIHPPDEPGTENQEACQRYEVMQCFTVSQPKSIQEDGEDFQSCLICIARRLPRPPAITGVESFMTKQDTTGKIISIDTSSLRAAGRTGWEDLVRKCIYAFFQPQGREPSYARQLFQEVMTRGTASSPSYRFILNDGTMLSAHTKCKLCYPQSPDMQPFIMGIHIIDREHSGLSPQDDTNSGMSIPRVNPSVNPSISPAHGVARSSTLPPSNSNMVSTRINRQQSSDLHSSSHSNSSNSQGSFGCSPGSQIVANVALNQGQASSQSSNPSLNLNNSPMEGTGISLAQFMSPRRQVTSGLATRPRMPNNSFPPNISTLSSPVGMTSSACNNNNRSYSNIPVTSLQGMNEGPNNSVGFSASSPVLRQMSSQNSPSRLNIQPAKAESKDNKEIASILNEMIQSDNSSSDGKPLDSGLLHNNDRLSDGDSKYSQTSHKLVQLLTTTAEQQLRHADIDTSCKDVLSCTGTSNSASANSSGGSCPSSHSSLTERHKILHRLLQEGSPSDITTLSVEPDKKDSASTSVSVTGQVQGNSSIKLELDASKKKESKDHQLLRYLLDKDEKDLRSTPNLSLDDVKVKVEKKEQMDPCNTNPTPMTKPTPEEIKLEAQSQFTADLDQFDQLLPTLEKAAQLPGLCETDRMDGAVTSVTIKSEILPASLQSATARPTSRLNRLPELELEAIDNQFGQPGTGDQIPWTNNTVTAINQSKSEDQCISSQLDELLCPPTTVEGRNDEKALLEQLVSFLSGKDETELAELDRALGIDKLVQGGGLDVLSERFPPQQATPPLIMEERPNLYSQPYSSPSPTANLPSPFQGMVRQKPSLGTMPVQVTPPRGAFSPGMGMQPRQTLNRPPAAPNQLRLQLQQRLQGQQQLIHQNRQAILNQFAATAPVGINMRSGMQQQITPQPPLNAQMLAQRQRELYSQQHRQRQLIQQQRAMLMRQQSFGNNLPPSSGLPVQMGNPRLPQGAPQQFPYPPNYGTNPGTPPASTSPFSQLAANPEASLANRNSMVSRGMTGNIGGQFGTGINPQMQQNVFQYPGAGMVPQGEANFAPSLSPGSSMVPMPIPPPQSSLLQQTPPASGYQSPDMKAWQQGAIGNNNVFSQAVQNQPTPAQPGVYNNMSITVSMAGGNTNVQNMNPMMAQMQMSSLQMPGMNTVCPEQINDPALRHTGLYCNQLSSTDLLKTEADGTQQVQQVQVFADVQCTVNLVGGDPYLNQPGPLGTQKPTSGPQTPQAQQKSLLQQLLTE
# NR5A2 inv ag: inverse agonists of human LRH-1 (NR5A2). HEK293T StAR-luciferase reporter, LRH-1 transfected, 24 h. AID 602396. inhibition, % at 3.6 µM. O00482. actives 0.13% (n = 360,000);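 active means inhibition above the mean inhibition of all tested compounds plus 3 SD, cut at about 73% in these data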;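 further: 0% = DMSO wells and 100% = reporter-only cells lacking LRH-1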
# COUP-TFII inh: inhibitors of human COUP-TFII (NR2F2). P24468. HEK293T NGFI-A luciferase reporter, luminescence. inhibition, % at 8.6 µM. actives 0.7% (n = 370,000). AID 686940;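 active means inhibition above a per-plate cutoff, mean inhibition of test wells between control levels plus 3 SD, cut at about 38% in these data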;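 further: cells cotransfected with COUP-TFII expression vector driving the NGFI-A reporter; 0% = median of COUP-TF2 test wells and 100% = reporter-only cells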
# Numbers without * were called inactive; x = no result given; ! = a repeat was not active.
SMILES,Gli-Sufu antag,NCOA3 inh,SRC2 inh,SRC1 inh,NR5A2 inv ag,COUP-TFII inh
CCCC(=O)NC(c1ccc(Cl)cc1Cl)c1ccc2cccnc2c1O (stereo unspecified),89*,37,36,28,27,-18
O=C(O)CCSCC(=O)c1ccc2c(c1)OCCO2,0,22,56*,11,8,34
C[C@H]1[C@@H](c2ccccc2)Oc2c(Cl)cccc2S(=O)(=O)N1C,x,x,5,x,x,-2
COc1cc(Nc2nc(-c3ccccc3)c3cc(C)ccc3n2)cc(OC)c1OC,18,7,93*,13,5,-3
Cc1ccccc1NC(=O)/C=C/c1ccc([N+](=O)[O-])s1,79*,-2,x,-109,40,x
CC(C)CN1CN2Cc3cc(F)ccc3C2CS1(=O)=O (stereo unspecified),x,x,7,x,x,-13
Cc1cc([N+](=O)[O-])nn1Cc1ccc(C(=O)N/N=C/c2ccc(O)cc2O)cc1,0,77*,17,56,67,-3
COC(=O)C1=C(C)N(Cc2ccc(C(F)(F)F)cc2)C(=NCc2ccccc2C(F)(F)F)NC1c1cccc(Cl)c1 (stereo unspecified),x,x,-8,x,x,0
Cc1ccc2c(Cl)cc(Cl)c(O)c2n1,59*,-4,-1,11,7,11
O=C(OCC#CCSc1nnc(-c2cccc3ccccc23)o1)c1ccsc1,x,x,x,x,x,0
COc1ccc(-c2cc(C(=O)N3CCCCCC3)c3ccccc3n2)cc1OC,x,8,19,2,-39,0
Cc1cc(OCC(C)CN2CCC(C(O)(c3ccccc3)c3ccccc3)CC2)ccc1Br (stereo unspecified),x,x,12,x,x,0
CCCCN1C[C@@H](COCc2ccccc2)Oc2cc(F)ccc2S1(=O)=O,x,x,35,x,x,5
O=C(N/N=C/c1ccccc1)c1ccc(CN2C(=O)c3cccc4cccc2c34)cc1,2,-11,-21,-14,-1,-2
c1ccc2c(c1)[nH]c1c(N3CCC4(CC3)OCCO4)ncnc12,-41,2,x,4,8,x
COc1cccc(C(=O)Nc2ccc3c(cc2=O)[C@@H](NC(C)=O)CCc2cc(OC)c(OC)c(OC)c2-3)c1,5,15,x,-6,25,x
C=C1C(=O)C2=CC1CCC(=O)C1(C)CCC(OC(C)=O)C(C)(C)C1CC2O (stereo unspecified),16,64*,48,51,46,34
CN(C)CC(=O)N[C@H]1C[C@@H]2O[C@@H](CO)CC[C@@H]2O[C@@H]1CCc1ccc(C2=CCCCC2)cc1,x,x,-26,x,x,1
Cc1nc2ccccc2cc1OCc1ccccc1,26,-13,3,-12,12,24
CCOC(=O)N(C)[C@H]1C[C@H]2c3cc(-c4ccccc4C)ccc3CCN2C[C@H]1[C@H](C)O,x,x,25,x,x,61*
c1ccc(CN2CCN(c3ncnc4c3[nH]c3ccccc34)CC2)cc1,62*,35,20,-1,37,74*
O=C(Nc1nc(-c2ccccc2)cs1)c1ccc(N2CCOCC2)c([N+](=O)[O-])c1,45,76*,x,64*,70,x
CN(C)CCNCCCNc1c2ccccc2nc2cccc([N+](=O)[O-])c12,62*,-15,-14,1,6,-1
S=C(NCCCCN(Cc1ccc(Cl)cc1)c1ccc(Br)cn1)NCCCc1cnc[nH]1,x,60,41,37,95*,29
O=C(CSCc1ccc(Cl)cc1)N/N=C/c1c(Cl)cccc1Cl,5,2,-6,-7,-9,-11
SMILES,Gli-Sufu antag,NCOA3 inh,SRC2 inh,SRC1 inh,NR5A2 inv ag,COUP-TFII inh
COc1ccccc1-c1nnc(Sc2nc([N+](=O)[O-])nn2C)o1,32,73*,65*,64*,75*,12
CC(C)CC(=O)/C(=C\c1ccc(Cl)cc1Cl)n1cncn1,8,71*,x,47,27,x
CC[C@@H](C(=O)[C@@H](C)[C@@H](O)[C@H](C)[C@@H]1O[C@@H]([C@@H](CC)C(=O)O)CC[C@@H]1C)[C@H]1O[C@]2(C=C[C@@H](O)[C@]3(CC[C@@](C)([C@H]4CC[C@](O)(CC)[C@H](C)O4)O3)O2)[C@H](C)C[C@@H]1C,90*,62*,2,-39,86*,45*
O=C(OCc1cn(Cc2cccc(F)c2)nn1)N1CCOCC1,x,x,26,x,x,9
COc1cc(-c2nnc(-c3cc(-c4ccccc4)nc4ccccc34)o2)cc(OC)c1OC,15,2,94*,-9,9,-5
CC(C)CC(=O)NC(c1cccs1)c1ccc2cccnc2c1O (stereo unspecified),72*,8,x,1,10,x
CCCNC(=O)c1ccc(N2CCC3(CC2)CC(c2ccccc2)=NO3)c(NC(=O)c2ccccc2)c1,18,5,18,10,2,17
O=C(CCl)N(c1ccc(Cl)cc1)c1c[nH]c2ccccc12,88*,27,24,-44,44,10
CC(C)N1CCCCC(NC(=O)c2cccc(F)c2)C1=O (stereo unspecified),x,x,-25,x,x,-22
COc1ccc(C(=O)N/N=C(\C)c2ccccn2)cc1OC,95*,19,15,15,35,-45
CC(=O)Nc1cccc(-c2cnc(N)c(C(=O)c3cccnc3)n2)c1,-6,78*,x,79*,75*,x
CN(C(=O)CNC(=O)c1ccccc1OCC(=O)Nc1ccc(Br)cc1)c1ccccc1,x,x,2,x,x,20
CC[C@@H](C(=O)[C@@H](C)[C@@H](O)[C@H](C)CCc1ccc(C)c(O)c1C(=O)O)[C@H]1O[C@](CC)([C@H]2CC[C@](O)(CC)[C@H](C)O2)C[C@@H]1C,82*,53,9,-1,52,-39
Cc1ccc(-c2nc(NC(=O)c3nn(C)cc3[N+](=O)[O-])sc2C)cc1,11,4,52*,-18,44,30
Cc1cccc(N(CC(=O)NC(C)(C)C)C(=O)CCC(=O)Nc2nccs2)c1,-12,3,1,21,4,7
COC(=O)CCCCCCCCCC[N+]1(C)CCCCC1,2,11,-22,4,-4,4
CN1C(=O)C[C@@](C#N)(C(=O)NCC(F)(F)F)[C@H]1c1ccccc1,x,x,1,x,x,-1
CN(C(=O)[C@@H]1CC=C[C@@H]2CCN(C3CCCCC3)C(=O)[C@@H]21)c1ccccc1,x,x,x,x,x,-12
O=C(NCc1cccs1)C1CCC(CNS(=O)(=O)c2cccc3cccnc23)CC1 (stereo unspecified),x,x,-12,x,x,5
Cc1ccc(S(=O)(=O)NC(CC(C)C)C(=O)NCC(c2ccco2)N2CCCCC2)cc1 (stereo unspecified),16,72*,x,65*,38,x
Cc1nnc(C)n1N=Cc1ccc(Cl)c([N+](=O)[O-])c1,x,x,7,x,x,-19
